In all, about 330,000 compounds went through this assay and about 5,800 (1.8%) were called active. Cut-off read from the data, not from the text of the source: active = inhibition mostly above about 38% (no sharp cut-off); inactive = mostly below about 40%. Shown is part of a subset that was picked to be rich in actives.
molecular target: Orexin/Hypocretin receptor type 1 (Homo sapiens) (UniProt O43613); experiment: blocks the human orexin 1 receptor (AID 485270); settings: OX1R-expressing cells, FRET antagonist read-out; at 6.6 µM; active compounds read high;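 note: 0% = agonist challenge alone and 100% = reference antagonist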
Sequence (O43613 whole entry, looked up): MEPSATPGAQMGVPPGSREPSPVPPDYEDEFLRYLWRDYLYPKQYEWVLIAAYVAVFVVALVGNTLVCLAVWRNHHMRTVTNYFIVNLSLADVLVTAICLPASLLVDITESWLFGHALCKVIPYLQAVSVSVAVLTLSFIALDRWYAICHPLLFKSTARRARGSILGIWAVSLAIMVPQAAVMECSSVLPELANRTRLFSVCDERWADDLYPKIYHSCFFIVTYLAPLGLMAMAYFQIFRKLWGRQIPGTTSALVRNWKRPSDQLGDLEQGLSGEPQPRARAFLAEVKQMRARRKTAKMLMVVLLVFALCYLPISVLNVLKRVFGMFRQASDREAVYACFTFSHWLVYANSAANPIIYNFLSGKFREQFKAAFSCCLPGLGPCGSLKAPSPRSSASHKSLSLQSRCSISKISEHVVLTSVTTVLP

Structure (SMILES) | inhibition
Cc1cccc(NC(=O)c2ccc(S(=O)(=O)N(C)c3ccccc3)cc2)n1 | 9.18% (inactive)
C[C@H](CO)N1C[C@H](C)[C@@H](CN(C)S(=O)(=O)c2ccc(F)cc2)Oc2c(NC(=O)Nc3ccccc3)cccc2C1=O | 3.72% (inactive)
COc1ccc2nc3n(c(=O)c2c1)-c1cc(C)ccc1C(=O)NC3Cc1ccc(O)cc1 (configuration not stated) | 4.12% (inactive)
COc1ccccc1NC(=O)COC(=O)c1ccccc1SCC(=O)N1CCCC1 | 23.9% (inactive)
CC1Sc2ccc(C(=O)NCc3ccccc3Cl)cc2NC1=O (configuration not stated) | 1.56% (inactive)
CC[C@]12c3[nH]c4ccc(Cl)cc4c3CCN1C(=O)[C@@H](CC(=O)NCCCOC)C[C@@H]2C(=O)N1CCN(C(=O)C2CC2)CC1 | -3.2% (inactive)
O=C(CC1SCCNC1=O)Nc1ccc(Cl)c(Cl)c1 (configuration not stated) | 10.1% (inactive)
Cc1nc2nc(SCC(=O)Nc3cccc(F)c3)[nH]c2cc1Br | 57.5% (active)
COc1ccc(S(=O)(=O)Nc2ccccc2C(=O)N2CCCC2)cc1C | 15.3% (inactive)
O=C(CN1C(=O)NC2(CCCCCC2)C1=O)Nc1ccc([N+](=O)[O-])cc1 | 11.2% (inactive)
Oc1c(Cl)cc(Cl)c(Cl)c1Cc1c(O)c(Cl)cc(Cl)c1Cl | 60.5% (active)
CCOCc1c(C(=O)N2CCN(Cc3ccc(Br)s3)CC2)oc2ccccc12 | 5.32% (inactive)
O=C(NCc1ccco1)C1CCCN(S(=O)(=O)c2cccc3nonc23)C1 (configuration not stated) | 95.8% (active)
COC(=O)C1CCN(C(=O)COC(=O)c2cc(S(=O)(=O)N3CCOCC3)ccc2C)CC1 | -3.08% (inactive)
C/C=C/c1ccc(OCC(=O)NNC(=O)CN(C)S(=O)(=O)c2ccc(C)cc2)c(OC)c1 | 0.57% (inactive)
Cc1ccnc(SCC(=O)Nc2cccc(S(=O)(=O)N3CCOCC3)c2)n1 | 5.6% (inactive)
O=C(CSc1nnc(-c2c[nH]c3ccccc23)o1)c1ccccc1 | 29.7% (inactive)
Cn1c(N)c(C(=O)COC(=O)c2cnc(Cl)c(Cl)c2)c(=O)n(C)c1=O | 6.46% (inactive)
CCOC(=O)c1c(NC(=O)C2CCN(S(=O)(=O)c3ccc(Cl)cc3)CC2)sc2c1CCCC2 | 6.08% (inactive)
CN(C(=O)COC(=O)Cc1ccccc1[N+](=O)[O-])C1CCS(=O)(=O)C1 (configuration not stated) | 3.39% (inactive)
CS(=O)(=O)c1ccccc1C(=O)Nc1ccc2sccc2c1 | 11.8% (inactive)
CCOc1ncccc1C(=O)Nc1ccc2c(c1)OCCO2 | 14.1% (inactive)

Structure (SMILES) | inhibition
O=C(CCCOc1ccccc1)NNC(=O)c1ccc(Cl)cc1 | 2.88% (inactive)
CC1O[C@@H](OC2C(O)C(C)O[C@H](OC(=O)[C@]34CCC(C)(C)C[C@H]3C3=CCC5[C@@]6(C)CC(O)C(O[C@@H]7OC(CO)C(O)[C@@H](O)[C@@H]7O)[C@@](C)(C(=O)O)C6CC[C@@]5(C)[C@]3(CO)CC4)C2O[C@H]2OC(C)[C@@H](O[C@@H]3OCC(O[C@@H]4OC(CO)C(O)[C@H](O)C4O)[C@@H](O)[C@@H]3O)[C@H](O)C2O)C(O)C(O)C1O (some centres not stated) | 10.6% (inactive)
O=C(COC(=O)c1ccccn1)NNC(=O)c1ccc(Br)cc1 | -0.24% (inactive)
Cn1cncc1C#Cc1c(-c2ccsc2)sc2ccccc12 | 10.4% (inactive)
COc1ccc(N(C)C(=O)CCS(=O)(=O)c2cccc3nsnc23)cc1 | 128% (active)
N#CC(=C1SC=CS1)c1nc(-c2ccccc2)cs1 | 105% (active)
Cc1noc(C)c1CSCC(=O)Nc1nc2ccc(Oc3ccccc3)cc2s1 | 76% (active)
O=S(=O)(NCC1CN(S(=O)(=O)c2ccc3c(c2)OCCO3)C1)c1c(F)cccc1F | 3.02% (inactive)
COc1ccc2sc(-c3ccc(N(C)C)cc3)c(-c3ccc4cc[nH]c4c3)c2c1 | 9.19% (inactive)
Cc1cccc(C(=O)OCC(=O)NC(C)C2CC3CCC2C3)c1O (configuration not stated) | 17.1% (inactive)
Cc1cccc(OCC(=O)OCC(=O)Nc2ccc(Cl)cn2)c1 | 4.09% (inactive)
NS(=O)(=O)c1ccc(CCNC(=O)CNC(=O)Cc2ccccc2)cc1 | 1.42% (inactive)
O=C(CNC(=O)Cc1ccccc1)N=Nc1c(O)[nH]c2ccc(Br)cc12 | 8.32% (inactive)
O=[n+]1c2c(n([O-])c3cc(Br)ccc31)CCC2 | 66% (active)
Cc1n[nH]c(=O)c2c(NC(=O)CSc3ccccc3F)oc(C)c12 | 15.6% (inactive)
CCOc1ccc(N(CC(=O)NCc2ccc(OC)cc2)S(=O)(=O)c2c(C)noc2C)cc1 | 0.77% (inactive)
Cc1noc(C)c1NC(=O)Nc1ccc2c(c1)C(=O)N([C@H](C)CO)C[C@H](C)[C@@H](CN(C)S(=O)(=O)c1cn(C)cn1)O2 | 0.36% (inactive)
O=C1[C@@H](c2ccccc2)[C@@H](c2ccccc2)N1c1cccnc1 | 26% (inactive)
Cc1ccc(S(=O)(=O)N(CC(=O)N2CCc3ccccc3C2)c2cccc(Cl)c2)cc1 | 40% (inactive)
Cc1nn(-c2ccccc2)c(Cl)c1/C=N/NC(=O)c1nn(C)cc1[N+](=O)[O-] | 41.5% (inactive)
O=c1[nH]c(-c2cccs2)nc2ccccc12 | 42.7% (inactive)
Cc1onc(NC(=O)c2ccc([N+](=O)[O-])o2)c1Br | 33.4% (inactive)

Structure (SMILES) | inhibition
COc1cnn(-c2ccc([N+](=O)[O-])cc2)c(=O)c1Cl | 49.7% (active)
COc1cc(/C=C/C(=O)OCC(=O)c2ccccc2)cc(OC)c1OC | 7.01% (inactive)
CCCOc1ccc(Cn2c(O)cc(=O)[nH]c2=O)cc1 | 6.66% (inactive)
O=C(CN1C(=O)c2cccc3cccc1c23)Nc1ccccc1 | 26.3% (inactive)
O=C(CN1C(=O)NC2(CCCCCC2)C1=O)NCc1ccc(F)cc1 | 6.28% (inactive)
Cc1ccc(NC(=O)CSc2nn3c(=O)c(C)nnc3s2)cc1Cl | 53.8% (active)
O=C1c2ccccc2C(=O)N1c1cccc2ccccc12 | 17% (inactive)
COc1cccc(N2CCN(C(=O)C3CCCN(S(=O)(=O)c4cnc[nH]4)C3)CC2)c1 (configuration not stated) | 4.15% (inactive)
O=C(NC(=S)Nc1ccc(Br)cc1F)C1CCCCC1 | 4.65% (inactive)
Cc1cccc(C)c1NC(=O)CCS(=O)(=O)c1cccc2nsnc12 | 70.3% (active)
CCN1/C(=C\c2ccc3ccccc3[n+]2CC)Sc2cc(C)ccc21 | 69.9% (active)
CCN(C[C@H]1N[C@@](Cc2ccccc2)(C(=O)OC)[C@H]2C(=O)N(Cc3ccccc3)C(=O)[C@@H]12)C(=O)c1ccc(C)cc1 | 1.44% (inactive)
Cc1cc(C(C)(C)C)oc1C(=O)N(CC(=O)NC1CCCC1)Cc1ccc(Cl)cc1 | 22.5% (inactive)
COc1ccc(-c2sc3ccc(OC)cc3c2C#Cc2ccccn2)cc1 | 8.84% (inactive)
COc1ccc(CCNC(=O)COC(=O)c2ncc(Cl)c(Cl)c2Cl)cc1OC | 9.72% (inactive)
C=CCn1c(SCC(=O)NCc2ccccc2)nnc1-c1cc(Br)ccc1O | 13.4% (inactive)
CCc1cccc2c(=O)c(C(=O)NCCCOC)c[nH]c12 | 21.4% (inactive)
N/C(=N\OC(=O)c1ccc2c(c1)OCO2)c1ccc(Br)cc1 | 10.9% (inactive)
O=C(C1CC1)N1N=C2CCCCC2C1(O)C(F)(F)F (configuration not stated) | 5.9% (inactive)
N#CC(=C1CCCC1)c1nc(-c2ccc(Cl)cc2)cs1 | 20.1% (inactive)
Cc1nc(-c2ccc([N+](=O)[O-])cc2)c(-c2ccccc2)o1 | 5.07% (inactive)
CC(C)(C)n1ncc2c(=O)n(Cc3c(Cl)cccc3Br)cnc21 | 11.1% (inactive)

Structure (SMILES) | inhibition
COc1ccc(CNC(=O)COC(=O)C(CCSC)N2C(=O)c3ccccc3C2=O)cc1 (configuration not stated) | 9.55% (inactive)
C[n+]1ccccc1C1CCCC/C1=N\Nc1ccc([N+](=O)[O-])cc1[N+](=O)[O-] (configuration not stated) | 93.3% (active)
O=[N+]([O-])c1c(NCCO)cc(Sc2nc3ccccc3s2)c2nonc12 | 90.3% (active)
CC(C)c1ccc(C(=O)OC2CCOC2=O)cc1 (configuration not stated) | 27.2% (inactive)
Cc1ccc(-n2nc3ccc(NC(=O)/C=C/c4ccco4)cc3n2)cc1C | 21.4% (inactive)
O=C(Nc1ccccc1)c1ccc2nsnc2c1 | 41.3% (active)
CC1CCCN(C(=O)CN2C(=O)c3ccccc3S2(=O)=O)C1 (configuration not stated) | 1.18% (inactive)
Cc1ccc(CCNC(=O)c2ccc3nc4ccccc4c(=O)n3c2)cc1 | -3.55% (inactive)
CC(=O)NC(=S)Nc1ccc(NC(=S)NC(=O)c2ccc([N+](=O)[O-])cc2)cc1 | 8.98% (inactive)
O=C1CCC[C@@H]2CC(N3CCCCC3)C[C@@H]3CCN1[C@H]23 (some centres not stated) | 5.93% (inactive)
CCN(CC(=O)Nc1c(F)cccc1F)C(=O)c1ccc(Sc2nncn2C)c([N+](=O)[O-])c1 | 37% (inactive)
O=C(N[C@H]1C/C=C\C(c2ccc(F)cc2)N(Cc2ccccc2)C(=O)C1)OCC1c2ccccc2-c2ccccc21 (some centres not stated) | 14.6% (inactive)
COc1ccccc1CNC(=O)c1ccc(Cl)c(S(=O)(=O)N2CCCC2)c1 | 16.6% (inactive)
O=C(Nc1nnc(-c2ccccc2)o1)c1cc(-c2cccs2)nc2ccccc12 | 88.8% (active)
CCCN=C1N(C)C[C@@H]2[C@@H]3C(=O)N(Cc4ccccc4)C(=O)[C@@H]3[C@](C)(C(=O)OC)N12 | 3.52% (inactive)
O=C(O)CCC(=O)Nc1nc2ccc([N+](=O)[O-])cc2s1 | 78.8% (active)
Cc1ccc2nsnc2c1S(=O)(=O)N1CCCC1C(=O)O (configuration not stated) | 30.4% (inactive)
O=C(Nc1cccc(S(=O)(=O)N2CCCC2)c1)c1cncc(Br)c1 | -1.91% (inactive)
Cc1cccc(NS(=O)(=O)c2cccc(C(=O)NNC(=O)c3ccccc3O)c2)c1 | 29.7% (active)
O=[N+]([O-])c1cccc2ncccc12 | 22.2% (inactive)
COc1ccc(C(=O)NCC(=O)N/N=C/c2ccc([N+](=O)[O-])s2)cc1OC | 44% (inactive)
